An excerpt weighted towards active compounds, which were near 3.6% of everything screened.
Giardia FBPA inh = blocks Giardia fructose-bisphosphate aldolase activity. A8B2U2. purified Giardia FBPA. Potency, µM (doses to about 59.6 µM), inactives show top-dose activity, negative = inhibition, actives largely listed as inhibitors. 0.71% of 290,000 active; further: nearly all actives have a fitted effect of over 55% in size
Target sequence (A8B2U2 whole entry, looked up): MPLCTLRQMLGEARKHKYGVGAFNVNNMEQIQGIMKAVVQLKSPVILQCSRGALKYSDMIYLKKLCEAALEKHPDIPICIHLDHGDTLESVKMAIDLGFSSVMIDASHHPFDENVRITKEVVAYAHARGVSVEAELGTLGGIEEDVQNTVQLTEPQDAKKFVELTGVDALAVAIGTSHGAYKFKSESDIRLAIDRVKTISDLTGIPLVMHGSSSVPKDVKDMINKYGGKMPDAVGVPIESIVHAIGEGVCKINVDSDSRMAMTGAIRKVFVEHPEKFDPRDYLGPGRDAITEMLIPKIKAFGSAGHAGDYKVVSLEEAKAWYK
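Giardia FBPA (40 nM reagent) was preincubated 10 min at RT with compound (up to 57.5 uM final), then substrate plus GAPDH/TPI/NAD/arsenate coupling system with diaphorase/resazurin was added; resorufin fluorescence (525/598 nm) was read after 20 min.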
AmpC no deterg = blocks E. coli AmpC beta-lactamase in detergent-free assay; 0.52% of 330,000 active; AmpC nitrocefin hydrolysis, absorbance 480 nm, 0.0001% Triton; Potency, µM (doses to about 57.1 µM), inactives show at the highest dose activity change, negative = inhibition, usual class: inhibitors;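 further: plate controls were no compound for no effect and no enzyme for full effect; nearly all actives have a fitted effect of over 20% in size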
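AmpC (5.3 nM in the dispensed reagent) in 20 mM phosphate pH 7.0 with 0.01% (detergent screen) or 0.0001% Triton X-100 was preincubated with compounds for 15 min at room temperature. Nitrocefin was then added from an 800 uM solution, and hydrolysis was followed at 480 nm.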
Sm TGR inh = S. mansoni TGR enzyme inhibition. Q962Y6. purified TGR, DTNB reduction, TNB absorbance 405 nm. Potency, µM (top dose mostly 114 µM), inactives show top-dose activity change, negative = inhibition, most hits filed as inhibitors. 3% of 360,000 active; further: nearly all actives have a fitted effect of over 60% in size
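Kinetic colorimetric format: TGR-catalysed, NADPH-driven DTNB reduction monitored via TNB absorbance. Enzyme dispensed at 20 nM; compound exposure 15 min at room temperature before reaction start.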
AmpC detergent = AmpC beta-lactamase inhibition with detergent present. P00811. AmpC hydrolysis of nitrocefin, absorbance 480 nm, 0.01% Triton. 0.041% of 370,000 active. Potency, µM (titrated, usually from 114 µM), for the others: at the highest dose activity change, negative = inhibition, actives largely listed as inhibitors. AID 485294;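 further: 0% = no-compound wells and -100% = no-enzyme wells; nearly all actives have a fitted effect of over 25% in size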
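AmpC (5.3 nM in the dispensed reagent) in 20 mM phosphate pH 7.0 with 0.01% (detergent screen) or 0.0001% Triton X-100 was preincubated with compounds for 15 min at room temperature. Nitrocefin was then added from an 800 uM solution, and hydrolysis was followed at 480 nm.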
Active calls of the source: *; ? = inconclusive; nt = no result given; ! = not active in a repeat; [ ] = dose if it differs, or a comment. The call rests on the fitted dose curve; in most records, active means well fitted curve in the direction sought with a large enough effect; inconclusive means small, poorly fitted or top-dose-only effect, or another doubt; inactive means no such curve, though single readings can be large; an effect the other way counts as inactive or inconclusive. Unless noted, on the % scale 0 is the no-effect control and ±100 the full control effect; potency means the concentration at half of the fitted maximal effect.

SMILES | Giardia FBPA inh | AmpC no deterg | Sm TGR inh | AmpC detergent
O=[N+]([O-])c1ccc(O)c2cccnc12 | ? | -20% | -5% | 3%
CN1CCN(Cc2cc(COCc3ccccc3)c3cccnc3c2O)CC1 | -2% | 36% | 25µM* | ?
COc1ccc(C(=O)N/N=C/c2ccc(OC(=O)c3cccc4ccccc34)c([N+](=O)[O-])c2)cc1 | -12% | 28µM* | 8% | -8%
Cc1ccc(S(=O)(=O)N2CCCCC2)cc1NC(=O)c1cnccn1 | nt | -8% | 1% | 0%
CCOC(=O)Cn1c(=NC(=O)CSC(C)=O)sc2cc(F)ccc21 | 1% | 35µM* | 1% | ?
CN1CCN(CCCCC(=O)c2ccccc2)CC1 | -7% | -26% | 0% | ?
Cc1ccc(NC(=O)C(=O)c2cc(C)n(-c3ccc(F)cc3)c2C)cc1C | nt | nt | -8% | 23%
O=C(NC1CCCCCCC1)c1ccccc1O | -5% | -37% | -24% | ?
O=C(NC1=NCCS1)C1CCN(S(=O)(=O)c2cc([N+](=O)[O-])ccc2Cl)CC1 | nt | -8% | nt | nt
Cc1ccc(-n2c(=O)[nH]cc(C(=O)N3CCc4ccccc43)c2=O)cc1C | -4% | 10µM* | 0% | ?
O=C(CCS(=O)(=O)c1ccc(Cl)cc1)Nc1ccccc1Br | -4% | -21% | 5% | -8%
CCOc1ccc(NC(=O)Cn2cc(C(=O)c3ccc(CC)cc3)c(=O)c3ccc(C)nc32)cc1 | nt | nt | 6% | 3%
O=C(OC1CCCCC1)c1ccc(NC(=O)C2CCCCC2)cc1 | 0% | -29% | 9% | ?
O=C(/C=C/c1c[nH]c2ccccc12)c1ccccc1 | -12% | 16µM* | 9% | -9%
Cc1nc(C(C)NC(=O)CCc2nnc(CCCc3ccccc3)o2)c(C)s1 (stereo not given) | 2% | 85% | 4%[57.1 µM] | 0%
O=C(NCc1ccc(Cl)cc1)C1CCN(S(=O)(=O)c2ccccc2)CC1 | 1% | 4% | 25µM*! | 1%
Cn1cc(C(=O)NCCc2ccccc2)c(=O)c2cc(S(=O)(=O)N3CCCCCC3)ccc21 | nt | nt | 31% | 0%
O=C(O)CCCC(=O)Nc1ccccc1SCCS(=O)(=O)c1ccc(Cl)cc1 | -3% | -10% | 40µM* | -19%
Cc1cccc2cc(C(c3nnnn3C(C)(C)C)N3CCN(C(=O)c4ccco4)CC3)c(=O)[nH]c12 (stereo not given) | -1% | -3% | -6% | -5%
O=C(NCc1ccc2c(c1)CCN2C(=O)c1ccc(F)cc1)c1cc2ccccc2[nH]1 | nt | nt | -3% | 11%
CCN(CC1CCCO1)C(=O)CCc1nnc(Cc2ccc3c(c2)OCO3)o1 (stereo not given) | 0% | 11% | 28µM* | 7%
COc1ccc2cc3c(N)c(C(=O)NCc4ccco4)sc3nc2c1 | -1% | 0.32µM* | -30% | 0%
Cc1ccccc1N(CC(=O)NCc1ccco1)C(=O)CNS(=O)(=O)c1ccc(F)cc1 | nt | 1% | 40µM* | -6%
O=C1CC(Sc2nnc(-c3ccccc3)o2)C(=O)N1c1ccccc1 (stereo not given) | 0% | -20% | 3.5µM* | -4%
C/C=C\C(=O)Nc1cccc(C2=NOC3(C2)C[C@@H](C(N)=O)N(C(=O)c2ccccc2)C3)c1 (stereo not given in full) | 2% | 35% | 5% | -2%
SMILES | Giardia FBPA inh | AmpC no deterg | Sm TGR inh | AmpC detergent
Fc1ccc(C2=CC(c3ccc(Br)o3)n3ncnc3N2)cc1 (stereo not given) | 7% | -49% | 20µM* | -8%
CCOc1cc2c3c(c1)C1(Nc4ccccc4S1)C(=O)N3C(C)(C)CC2C (stereo not given) | 1% | -25% | -8% | -5%
Cc1cc(C)c2c(c1)[C@@H]1C=CC[C@@H]1[C@H](c1ccc(S(=O)(=O)N3CCOCC3)cc1)N2 | -2% | 13% | 2.8µM* | -13%
Cc1cc(NC(c2cccnc2)c2c(C)[nH]c3ccccc23)no1 (stereo not given) | -7% | -30% | 2.8µM* | ?
CN(C(=O)CCl)C1CCCc2ccccc21 (stereo not given) | -8% | -19% | 11µM* | -7%
Cc1ccccc1NC(=O)C1Cc2ccccc2CN1C(=O)c1ccco1 (stereo not given) | -12% | -32% | 11µM* | -12%
CC(C)c1ccc(S(=O)(=O)N2CCC(N3CCN(Cc4ccccc4)C(=O)C3=O)CC2)cc1 | nt | nt | 2% | -5%
O=C(/C=C/c1ccco1)N1CCN(S(=O)(=O)c2cccs2)CC1 | -1% | -9% | 3.5µM* | 8%
CC(=O)Nc1ccc(N2Cc3ccccc3C2)cc1 | -24% | 46% | 13µM* | ?
C=CCc1ccc(O)c(-c2cc(CC=C)ccc2O)c1 | -3% | -39% | 56µM* | -1%
N#Cc1ccc(N2CCCNCC2)nc1 | -5% | -1% | 28µM* | -5%

Compound activity from PubChem BioAssay.
